In PubChem BioAssay (NCI):
This is part of a sample that, as a whole, favours compounds with a hit. Of some 79,000 tested, about 15% had one in any assay. Activity calls are given as the source filed them. Cut-off read from the data, not from the text of the source: active = growth inhibition above about 70%; inactive = the rest.

Columns and labels:
[1] = NCI Yeast Anticancer Drug Screen. Data for the wt1 strain (AID 149);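 note: 0% = growth of vehicle-treated wt1 cultures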; conditions: S. cerevisiae wt1 strain (SPY 50644) growth inhibition, hits give high values
Procedure, shortened: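 wt1 yeast, compound-treated; % growth inhibition vs vehicle control.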

[2] = NCI Yeast Anticancer Drug Screen. Data for the rad50EPP+ strain (AID 151);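 note: 0% = growth of vehicle-treated control cultures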; conditions: S. cerevisiae rad50 mutant strain, hits give high values
Procedure, shortened: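 Measured: growth inhibition of rad50EPP+ yeast. Reference: vehicle-treated controls. Screen uses strains with defined genetic alterations in DNA damage repair or cell cycle control.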

[3] = NCI Yeast Anticancer Drug Screen. Data for the mgt1 strain (AID 153); conditions: S. cerevisiae mgt1 mutant growth inhibition, hits give high values
Procedure, shortened: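 Compounds were applied to mgt1 mutant yeast, and growth was then compared against vehicle-treated control cultures to give percent inhibition.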

[4] = NCI Yeast Anticancer Drug Screen. Data for the rad50 strain (AID 155);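 note: 0% = growth of vehicle-only cultures of the same strain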; conditions: S. cerevisiae rad50 strain growth inhibition, hits give high values
Procedure, shortened: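 Genetically altered yeast (DNA repair pathway); compound treatment; growth inhibition vs vehicle ctrl.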

[5] = NCI Yeast Anticancer Drug Screen. Data for the mec2-1 strain (AID 157); conditions: S. cerevisiae mec2-1 strain, hits give high values
Procedure, shortened: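 Compounds were applied to mec2-1 yeast cells. Their growth was then compared with that of vehicle-treated cultures to give growth inhibition.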

[6] = NCI Yeast Anticancer Drug Screen. Data for the rad14 strain (AID 159);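 note: 0% = growth of vehicle-treated control cultures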; conditions: S. cerevisiae rad14 strain growth inhibition, hits give high values
Procedure, shortened: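 Test compounds were applied to a repair-deficient yeast strain. Its growth was then compared with that of cultures given vehicle alone, and inhibition was expressed relative to those controls.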

[7] = NCI Yeast Anticancer Drug Screen. Data for the sgs1 mgt1 strain (AID 161);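 note: 0% = growth of cultures given vehicle only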; conditions: S. cerevisiae sgs1 mgt1 strain, hits give high values
Procedure, shortened: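 Growth of a repair-deficient yeast mutant was monitored after compound treatment and expressed as inhibition relative to vehicle-treated cultures.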

[8] = NCI Yeast Anticancer Drug Screen. Data for the CLN2oe strain (AID 163);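 note: 0% = growth of vehicle-only control cultures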; conditions: S. cerevisiae CLN2oe strain, hits give high values
Procedure, shortened: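 Cells of an engineered yeast line with disturbed cell-cycle regulation are treated with compound. Inhibition of growth is then calculated relative to the vehicle-treated reference.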

[9] = NCI Yeast Anticancer Drug Screen. Data for the cln2 rad14 strain (AID 165);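 note: 0% = growth equal to vehicle treated cultures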; conditions: S. cerevisiae cln2 rad14 strain, hits give high values
Procedure, shortened: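 Strain: cln2 rad14 yeast, altered in cell cycle control and DNA damage repair. Read-out: growth inhibition vs vehicle.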

[10] = NCI Yeast Anticancer Drug Screen. Data for the bub3 strain (AID 167); conditions: S. cerevisiae bub3 mutant strain, hits give high values
Procedure, shortened: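 Yeast carrying a defined mutation is treated with each compound, and growth is compared with that of vehicle-exposed cells to give inhibition.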

[11] = NCI Yeast Anticancer Drug Screen. Data for the wt2 strain (AID 169);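 note: 0% = growth of vehicle-treated yeast cultures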; conditions: S. cerevisiae wt2 strain growth inhibition, hits give high values
Procedure, shortened: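 Growth of compound-treated yeast is measured and expressed as inhibition relative to vehicle-only controls.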

[12] = NCI Yeast Anticancer Drug Screen. Data for the mlh1 strain (AID 171);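 note: 0% = growth of vehicle-treated control cultures of the same strain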; conditions: S. cerevisiae mlh1 strain growth inhibition, hits give high values
Procedure, shortened: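 Test agents were incubated with yeast bearing a defined DNA damage repair or cell cycle control alteration; values are growth inhibition normalised to vehicle-treated cultures.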

[13] = NCI Yeast Anticancer Drug Screen. Data for the sgs1 strain (AID 173);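 note: 0% = growth of vehicle-only control cultures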; conditions: S. cerevisiae sgs1 mutant, hits give high values
Procedure, shortened: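 Strain with an altered DNA repair or cell cycle pathway exposed to compound. Growth then measured. Value = inhibition versus vehicle control.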

[14] = NCI Yeast Anticancer Drug Screen. Data for the mlh1 rad18 strain (AID 175); conditions: S. cerevisiae mlh1 rad18 strain growth inhibition, hits give high values
Procedure, shortened: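 A repair-deficient yeast strain is exposed to test compound, and growth is scored relative to vehicle-treated controls.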

[15] = NCI Yeast Anticancer Drug Screen. Data for the rad18 strain (AID 177); conditions: S. cerevisiae rad18 mutant growth inhibition, hits give high values
Procedure, shortened: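 DNA-repair-defective yeast; compound treatment; growth inhibition scored against vehicle.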

[16] = at 5.0 µM (retest, dose inferred, filed as 0.5)
[17] = at 50.0 µM (retest, dose inferred, filed as 5.0)

Measured: growth inhibition

COc1cc(C2SCC(=O)N2c2ccc(-c3ccc(-n4c(-c5ccccc5)nc5ccccc5c4=O)cc3)cc2)ccc1O (stereo unspecified)
active: [10]; at 50.0 µM 82.3% | [14]; [17] 76% | [14]; at 50.0 µM 73.7%
inactive: [1]; at 1.2 µM -2% | [1]; at 3.7 µM -2% | [1]; at 11.0 µM -1% | [1]; at 33.0 µM -4% | [1]; at 100.0 µM -8% | [2]; at 1.2 µM 3% | [2]; at 3.7 µM 13% | [2]; at 11.0 µM 19% | [2]; at 33.0 µM 27% | [2]; at 100.0 µM 27% | [3]; at 1.2 µM 1% | [3]; at 3.7 µM 1% | [3]; at 11.0 µM 0% | [3]; at 33.0 µM 2% | [3]; at 100.0 µM 28% | [4]; at 1.2 µM -4% | [4]; at 3.7 µM -1% | [4]; [16] -11% | [4]; at 11.0 µM 0% | [4]; at 33.0 µM 8% | [4]; [17] 35% | [4]; at 50.0 µM 58.4% | [4]; at 100.0 µM 21% | [5]; at 1.2 µM 0% | [5]; at 3.7 µM -1% | [5]; [16] -11% | [5]; at 11.0 µM 0% | [5]; at 33.0 µM 2% | [5]; [17] 21% | [5]; at 50.0 µM 34% | [5]; at 100.0 µM 9% | [6]; at 1.2 µM -1% | [6]; at 3.7 µM -1% | [6]; at 11.0 µM 2% | [6]; at 33.0 µM 11% | [6]; at 100.0 µM 25% | [7]; [16] -7% | [7]; [17] 31% | [7]; at 50.0 µM 65% | [8]; at 1.2 µM -2% | [8]; at 3.7 µM -2% | [8]; at 11.0 µM -7% | [8]; at 33.0 µM -14% | [8]; at 100.0 µM -14% | [9]; [16] -9% | [9]; [17] 10% | [9]; at 50.0 µM 25.7% | [10]; at 1.2 µM 1% | [10]; at 3.7 µM 9% | [10]; [16] -14% | [10]; at 11.0 µM 19% | [10]; at 33.0 µM 23% | [10]; [17] 69% | [10]; at 100.0 µM 41% | [11]; at 1.2 µM -2% | [11]; at 3.7 µM -2% | [11]; at 11.0 µM -2% | [11]; at 33.0 µM -2% | [11]; at 100.0 µM 4% | [12]; at 1.2 µM -2% | [12]; at 3.7 µM 1% | [12]; at 11.0 µM 1% | [12]; at 33.0 µM 3% | [12]; at 100.0 µM 20% | [13]; at 1.2 µM -3% | [13]; at 3.7 µM 0% | [13]; at 11.0 µM 0% | [13]; at 33.0 µM 2% | [13]; at 100.0 µM 10% | [14]; [16] -14% | [15]; at 1.2 µM -3% | [15]; at 3.7 µM -1% | [15]; at 11.0 µM 0% | [15]; at 33.0 µM 3% | [15]; at 100.0 µM 7%

OC(/C=C/c1ccccc1)(Cc1cc(-c2ccccc2)n[nH]1)c1ccccc1 (stereo unspecified)
inactive: [2]; at 1.2 µM 12% | [2]; at 3.7 µM 11% | [2]; at 11.0 µM 14% | [2]; at 33.0 µM 13% | [2]; at 100.0 µM 13% | [3]; at 1.2 µM 9% | [3]; at 3.7 µM 12% | [3]; at 11.0 µM 10% | [3]; at 33.0 µM 12% | [3]; at 100.0 µM 13% | [4]; at 1.2 µM 8% | [4]; at 3.7 µM 7% | [4]; [16] -3% | [4]; at 11.0 µM 4% | [4]; at 33.0 µM 11% | [4]; at 100.0 µM 8% | [5]; at 1.2 µM 9% | [5]; at 3.7 µM 11% | [5]; [16] 1% | [5]; at 11.0 µM 12% | [5]; at 33.0 µM 13% | [5]; at 100.0 µM 12% | [6]; at 1.2 µM 15% | [6]; at 3.7 µM 15% | [6]; at 11.0 µM 13% | [6]; at 33.0 µM 17% | [6]; at 100.0 µM 16% | [7]; [16] 17% | [8]; at 1.2 µM 23% | [8]; at 3.7 µM 24% | [8]; at 11.0 µM 24% | [8]; at 33.0 µM 26% | [8]; at 100.0 µM 24% | [9]; [16] -19% | [10]; at 1.2 µM 3% | [10]; at 3.7 µM 3% | [10]; [16] -10% | [10]; at 11.0 µM 2% | [10]; at 33.0 µM 7% | [10]; at 100.0 µM 6% | [11]; at 1.2 µM -11% | [11]; at 3.7 µM -8% | [11]; at 11.0 µM -15% | [11]; at 33.0 µM -8% | [11]; at 100.0 µM -14% | [12]; at 1.2 µM 10% | [12]; at 3.7 µM 12% | [12]; at 11.0 µM 12% | [12]; at 33.0 µM 13% | [12]; at 100.0 µM 14% | [13]; at 1.2 µM -9% | [13]; at 3.7 µM 6% | [13]; at 11.0 µM 4% | [13]; at 33.0 µM 9% | [13]; at 100.0 µM 1% | [14]; [16] 18% | [15]; at 1.2 µM 12% | [15]; at 3.7 µM 12% | [15]; at 11.0 µM 11% | [15]; at 33.0 µM 15% | [15]; at 100.0 µM 24%
active: [4]; [17] 97% | [4]; at 50.0 µM 98.6% | [5]; [17] 97% | [5]; at 50.0 µM 99.1% | [7]; [17] 97% | [7]; at 50.0 µM 97.8% | [9]; [17] 94% | [9]; at 50.0 µM 98.3% | [10]; [17] 98% | [10]; at 50.0 µM 99.2% | [14]; [17] 97% | [14]; at 50.0 µM 98.7%
